RORgamma inh = blocks mouse ROR gamma transcriptional activity; Drosophila S2 Gal4-RORgamma UAS-luciferase reporter, 20 h; Potency, µM (top dose mostly 53.6 µM), most hits filed as inhibitors; actives 5.4% (n = 310,000); AID 2551; also: nearly all actives have a fitted effect of over 60% in size
Target sequence (P51450 whole entry, looked up, the tested form may be a part): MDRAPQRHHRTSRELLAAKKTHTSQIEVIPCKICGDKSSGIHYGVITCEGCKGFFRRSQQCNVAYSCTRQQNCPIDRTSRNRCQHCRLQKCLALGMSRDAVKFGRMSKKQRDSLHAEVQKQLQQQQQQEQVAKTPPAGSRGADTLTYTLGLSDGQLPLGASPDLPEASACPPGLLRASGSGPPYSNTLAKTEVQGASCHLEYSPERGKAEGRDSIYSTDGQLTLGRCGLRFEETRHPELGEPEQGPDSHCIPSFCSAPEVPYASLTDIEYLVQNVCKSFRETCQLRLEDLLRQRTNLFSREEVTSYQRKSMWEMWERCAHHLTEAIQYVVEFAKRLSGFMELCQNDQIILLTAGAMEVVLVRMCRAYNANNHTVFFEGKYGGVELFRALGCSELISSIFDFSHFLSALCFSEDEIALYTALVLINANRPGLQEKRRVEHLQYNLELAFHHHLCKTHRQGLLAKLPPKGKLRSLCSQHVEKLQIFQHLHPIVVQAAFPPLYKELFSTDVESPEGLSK
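Compounds are pin-transferred onto Drosophila Schneider cells expressing a copper-inducible Gal4–ROR gamma transactivation domain fusion. After 1 hr, copper sulfate is added to 700 uM final; luciferase is read 20 hr later.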
PLK1 PBD inh = blocks phosphopeptide binding to human PLK1 polo-box domain. P53350. Plk1 PBD binding of FITC phosphopeptide, fluorescence polarization. Potency, µM, hits mostly inhibitors. actives 2.8% (n = 360,000). AID 720504; also: series mostly up to about 57 µM; nearly all actives have a fitted effect of over 65% in size
ALDH1A1 inh = ALDH1A1 (human) enzyme inhibition; P00352; Purified ALDH1A1, NADH fluorescence, propionaldehyde substrate; Potency, µM (highest dose often 75.3 µM), actives largely listed as inhibitors; actives 7.3% (n = 220,000); active = well fitted inhibition curve with a large enough effect, not every such curve was filed as active; inconclusive = small, poorly fitted or top-dose-only effect, or another doubt; inactive = no such curve, though single readings can be large or run the other way
VP16 counter = inhibits Gal4-VP16 luciferase reporter, ROR gamma counter-screen; Drosophila S2 Gal4-VP16 UAS-luciferase, luminescence, 20 h; Potency, µM (highest dose often 53.6 µM), usual class: inhibitors; actives 3.5% (n = 310,000); AID 2546;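 also: Gal4-VP16 expression switched on by copper sulfate through the metallothionein promoter; nearly all actives have a fitted effect of over 50% in size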
Sfp inh = inhibitors of Bacillus subtilis Sfp phosphopantetheinyl transferase. AID 1490. actives 3.5% (n = 310,000). Biochemical Sfp PPTase activity, qHTS. Q9F4F7. Potency, µM, hits mostly inhibitors;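 also: the enzyme is Sfp with the accession as filed and its product quenches rhodamine fluorescence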
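Fluorescence-quenching assay: 15 nM Sfp-PPTase preincubated 15 min at room temperature with compound, then 5 uM rhodamine-CoA and 12.5 uM BHQ-2-labelled YbbR peptide added. Fluorescence (ex 525/em 598 nm) read at start and after 30 min; difference gives rate.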
Hits are given with their value; 0 = inactive; ? = inconclusive; - = not tested or not shown; ! = not active in a repeat; [ ] = remark or other dose. The list is not random: actives were taken first. Their share in the collection is about 12%. Unless noted, calls follow the shape of the dose curve; as a rule, active = well fitted curve in the direction sought with a large enough effect; inconclusive = small, poorly fitted or top-dose-only effect, or another doubt; inactive = no such curve, though single readings can be large; an effect the other way counts as inactive or inconclusive.

SMILES	RORgamma inh	PLK1 PBD inh	ALDH1A1 inh	VP16 counter	Sfp inh
Cc1ccc(CNC(=O)C2(C)CCN2C(=O)Cc2ccc(-c3ccccc3)cc2)cc1 (stereo not given)	-	0	-	-	-
Cc1ccc2oc(-c3ccccc3)c(C(=O)O)c(=O)c2c1	7.08µM	0	?	11.2µM	0
CC1CCN(C(=O)CSc2nc3ccccc3c(=O)[nH]2)CC1	0	0	?	0	0
Cc1ccc(NC(=O)C(c2ccc(Cl)cc2Cl)N2CCCC2)cc1 (stereo not given)	0	0	0	0	0
CS(=O)(=O)c1ccc(C(=O)OCc2nnc(-c3ccc(Cl)cc3)o2)cc1[N+](=O)[O-]	10µM	0	0	0	0
Cc1ccc(S(=O)(=O)N2CCCCC2)cc1NC(=O)COC(=O)CN1C(=O)NC2(CC(C)CC(C)(C)C2)C1=O (stereo not given)	-	0	-	-	-
Cc1cc(C)n(-c2nc(NCc3cccnc3)c3c4c(sc3n2)COC(C)(C)C4)n1	3.98µM	0	?	6.31µM	0
CCCn1c(=O)c(C(=O)NNC(=O)c2ccccc2Cl)c(O)c2ccccc21	11.2µM	0	-	?	0
COc1oc(=O)c2cc(N)ccc2c1Cl	7.9µM	-	-	14µM	0
O=C(CSCc1ccc([N+](=O)[O-])cc1)NC1CCCCCC1	0	0	25µM	0	0
CN(C(=O)COc1cc(=O)n(C)c2ccccc12)c1ccc(Br)cc1	0	0	22µM	0	0
CC1(C)CC(=O)c2sc(NC(=O)CN3C(=O)CCC3=O)nc2C1	0	0	?	0	0
CCc1cc(-c2n[nH]c(=S)n2-c2cccc(C)c2)cs1	0.32µM	0	?	0.56µM	50µM
O=C(O)c1ccc(-n2cc(-c3cc4ccccc4oc3=O)[nH]c2=S)cc1	0	?	?	0	3.2µM
COc1ccc(CCNC(=O)CCN2C(=O)C3CC=CCC3C2=O)cc1OC (stereo not given)	0	24µM	0	0	0
COc1ccc2oc(=O)c(C(=O)C[n+]3cccc(C)c3)cc2c1	0	0	14.1µM	0	?
CC(=O)C1=C(C)NC(SCC(=O)c2ccc(Cl)cc2Cl)=C(C#N)C1c1ccco1 (stereo not given)	?	0	?	4.5µM	45µM
CCNC(=S)N/N=C/c1ccc(F)cc1	2.24µM	-	0	7.94µM	0
CCN(CC)S(=O)(=O)c1ccc(C(=O)NC(=S)N(CCO)Cc2ccccc2)cc1	1.12µM	?	-	3.16µM	0
O=C(O)c1ccc(N[C@H](c2ccccc2)c2ccc3cccnc3c2O)cc1	-	-	4µM	-	-
Cc1ccc(Cn2nnnc2CN2CCC(NC(=O)c3ccc(Br)cc3)CC2)cc1	0	0	0	0	0
O=S(=O)(CS(=O)(=O)c1ccc(Cl)cc1)c1ccc(Cl)cc1	0	0	-	0	0
CCn1cc(/C=C(\NC(=O)c2ccccc2)C(=O)NCCN2CCOCC2)c2ccccc21	-	0	-	-	-
O=C(O)CCCN1C(=O)/C(=C\C(Cl)=C\c2ccccc2)SC1=S	1.3µM	11µM	-	1.6µM	0
O=C(O)c1ccc(NS(=O)(=O)c2cccc3cccnc23)cc1	0	0	0	0	0
SMILES	RORgamma inh	PLK1 PBD inh	ALDH1A1 inh	VP16 counter	Sfp inh
Nc1c(C=C2C=CC(=O)C=C2)c(=O)nc2snc(SCc3ccccc3)n12	?	21.2µM	-	0	0
COc1ccc(NS(=O)(=O)c2ccc(C(=O)N3CCN(Cc4ccccc4)CC3)cc2)cc1	?	0	3.2µM	?	0
Cc1ccc2oc(=O)c(/C=C(\O)c3ccco3)nc2c1	10µM	0	-	?	?
CCCCC[C@H]1CCCCC[C@H](O)C[C@@H](O)[C@H](O)/C=C/C(=O)O1	-	0	-	-	-
Oc1c(Br)cc(/C=N/Nc2nncc3ccccc23)cc1Br	0	0	-	0	?
COc1ccc(Oc2ncc3nc(C)c(=O)n(-c4ccc(OC)cc4)c3n2)cc1	0	-	?	0	0
COc1cccc(-c2nc(CS(=O)CC(=O)NCc3ccc4c(c3)OCO4)c(C)o2)c1 (stereo not given)	0	0	?	0	0
CCCC(=O)O[C@]1(C(=O)COC(C)=O)CC[C@H]2C3C[C@H](F)C4=CC(=O)C=CC4(C)[C@@]3(F)[C@@H](O)CC21C (stereo not given in full)	0	-	-	0	0
C=CCNC(=O)/C(C#N)=C/c1cc(Br)ccc1OC	13µM	0	?	?	0
COc1cc(O)c2c(c1)oc(=O)c1c3cc(O)c(O)cc3oc21	13µM!	-	-	?	10µM
CCC1(C)Cc2c(sc3nc(SC)nc(NCCN(C)C)c23)CO1 (stereo not given)	0	0	0	0[0.365 µM]	0
CCOc1ccc2nc(NC(=O)C(NS(=O)(=O)c3cccc4nsnc34)C(C)C)sc2c1 (stereo not given)	15.8µM	0	0	?	0
CC1=NN(C(=O)COc2ccccc2C)C(O)(c2ccc(Cl)cc2)C1 (stereo not given)	14µM	0	0	7.9µM	0
CCCN1CCN(C(=O)c2ccc(CS(=O)c3ccc(Br)cc3)o2)CC1 (stereo not given)	-	0	-	-	-
CN(Cc1ccccc1)C(=O)c1[nH]cnc1C(=O)Nc1ccccc1F	-	0	-	-	-
O=C(Nc1cccc(F)c1)C1CCCN1C(=O)OCc1ccccc1 (stereo not given)	0	0	-	0	0
CSc1nc2nc3c(cc2c(=O)n1-c1ccccc1C)CCCC3	0	0	-	5.01µM	0
COc1ccc2oc(=O)c(C(=O)Nc3cccc(C(C)=O)c3)cc2c1	2µM	0	-	5.6µM	0
O=C(/C=C/c1cccc([N+](=O)[O-])c1)NCCSCc1ccc(Cl)cc1	0[10 µM]	0	22µM	0	0
COc1ccc(Cl)cc1S(=O)(=O)NC(C)C(=O)NCc1ccncc1 (stereo not given)	0	0	-	0	0
C=CCN(CC=C)Cc1cc(=O)oc2cc(OC)ccc12	-	0	-	-	-
O=C(Nc1ccccc1N1CCCC1)c1ccc([N+](=O)[O-])o1	2µM	0	-	?	0
CCOC(=O)c1ccc(NC(=S)NCCc2ccc(F)cc2)cc1	10µM	0	0	?	0
CCOC(=O)n1c(=O)n(Cc2cccc(C)c2)c2ccccc21	0	11.9µM	0	0	0
COc1ccc(NC(=S)NCCC(c2ccccc2)c2ccccc2)c(OC)c1	4µM	0	0	3.2µM	?
SMILES	RORgamma inh	PLK1 PBD inh	ALDH1A1 inh	VP16 counter	Sfp inh
N#C/C(=C\c1ccc2c(c1)OCO2)C(N)=S	0	0	0	0	?
COc1ccccc1-n1c(C)cc(/C=C2/C(=N)N3C(=NC2=O)SN=C3S(C)(=O)=O)c1C	0	?	?	?	0
Cc1nnc(Sc2cc(NCCCO)c([N+](=O)[O-])c3nonc23)s1	3.5µM	5.3µM	?	6.3µM	3.2µM
O=C(/C=C/c1ccccc1)NC(=S)NNC(=O)Cc1cccs1	2.51µM	0	?	5.01µM	0
Cc1cc(C(=O)CCl)c(C)n1-c1c(C)n(C)n(-c2ccccc2)c1=O	?	0	12.6µM	?	0
CN(c1ccccc1)c1ccc(/C=C/[N+](=O)[O-])cc1	?	?	8.9µM	?	18µM
Cc1ccc(NC(=O)CCNCc2ccco2)cc1S(=O)(=O)N(C)C	0	0	16µM	0	0
CN(C)c1ncc2nc(-c3ccccc3)c(=O)n(C)c2n1	0	-	?	0	0
CCc1nc2c(OCc3ccc(F)c(F)c3)cccn2c1N(C)C(=O)c1cccs1	-	0	-	-	-
Fc1ccccc1SCc1nnc(-c2ccccc2Br)o1	?	3.4µM	?	0	0
COCCNC(=O)C1(C)CCCN(Cc2cc3ccccc3o2)C1 (stereo not given)	-	0	-	-	-
O=C(CN1CCCCCC1)Nc1cc(C(F)(F)F)ccc1Cl	0	0	0	0	0

Screening results as filed in PubChem BioAssay.
